The entries come from a sample that favours hits as a whole.
NTMT1 inh: NTMT1 methyltransferase inhibition. Q9BV86. NTMT1 MTase-Glo SAH luminescence, purified enzyme. Potency, µM (doses to about 114 µM), without a hit: at the top dose activity change, negative = inhibition, most hits filed as inhibitors. 2.5% of 59,000 active;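 further: potency means the concentration at half of the fitted maximal effect; plate controls were DMSO vehicle for no effect and no enzyme for full effect; nearly all actives have a fitted effect of over 65% in size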
Target sequence (Q9BV86 whole entry, looked up): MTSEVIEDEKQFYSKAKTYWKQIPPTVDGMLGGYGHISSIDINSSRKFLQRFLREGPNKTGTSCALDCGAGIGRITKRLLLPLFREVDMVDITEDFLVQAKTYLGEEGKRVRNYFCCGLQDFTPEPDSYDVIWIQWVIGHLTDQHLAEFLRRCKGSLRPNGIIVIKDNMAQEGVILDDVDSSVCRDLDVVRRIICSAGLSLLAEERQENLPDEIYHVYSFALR
GALK inh: inhibitors of human galactokinase (GALK). AID 1347072. recombinant GALK, Kinase-Glo ATP luminescence, 1 h. 44,000 tested, under 10 active. P51570. Potency, µM (top dose mostly 57.5 µM), without a hit: top-dose activity, negative = inhibition, usual class: inhibitors;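 further: plate controls were full GALK reaction for no effect and reaction lacking GALK for full effect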
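5 nM GALK; 35 uM ATP; 100 uM D-galactose; 20 mM HEPES pH 8.0, 5 mM MgCl2, 60 mM NaCl, 1 mM DTT, 0.01% BSA; 1 h RT; Kinase-Glo Plus luminescence.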
FH mod: Identification of activators of human fumarate hydratase by quantitative high-throughput screening. Fumarate hydratase, mitochondrial (Homo sapiens), P07954. FH coupled MDH/diaphorase resazurin fluorescence, 15 min. Potency, µM (top dose mostly 79.9 µM), without a hit: at the top dose activity change, negative = inhibition, actives largely listed as inhibitors. 0.22% of 54,000 active. AID 1347055, 2019; further: potency means the concentration at half of the fitted maximal effect; on the % scale 0 is the no-effect control and ±100 the full control effect; the screen sought activators but most active calls are inhibition curves; nearly all actives have a fitted effect of over 45% in size
TSG101-PTAP inh: TSG101-PTAP interaction inhibition, HIV-1 budding; Potency, µM (highest dose often 115 µM), usual class: inhibitors; 44,000 tested, under 10 active; Fluorescence polarization, FITC-PTAP peptide/Tsg101, 20 min; AID 1347069; Q99816; further: potency means the concentration at half of the fitted maximal effect; 0% is about no effect
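Steps: Tsg101 binding domain (10 uM final) in HEPES pH 7.5/NaCl/Tween 20/EDTA/TCEP; add compound; add FITC-PTAP peptide (50 nM final); incubate 20 min r.t.; read polarization.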
GALC G270D up: raises human GALC G270D mutant activity in cells; P54803; 145M-Twi-hGALC-G270D cells, HMU-beta-Gal fluorescence, 48 h; Potency, µM (doses to about 57.5 µM), usual class: activators; 0.1% of 45,000 active; AID 1159614; further: potency means the concentration at half of the fitted maximal effect; 0% is about no effect; nearly all actives have a fitted effect of over 65% in size
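qHTS, 1536-well; 145M-Twi-hGALC-G270D cells (WT line also made) in DMEM/F12 + 10% FBS; compound incubation on live cells; HMU-β-gal 0.1 mM final, pH 5.2, NaTC; carbonate stop; fluorescence increase = enhanced residual activity.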
B2AR arrestin ag: ADRB2 beta-arrestin recruitment | 44,000 tested, under 10 active | HTLA Tango cells, beta-arrestin recruitment, luciferase luminescence, 18 h | Potency, µM (titrated, usually from 46.1 µM), usual class: activators;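 further: potency means the concentration at half of the fitted maximal effect; 0% = DMSO and full agonism = EC100 isoproterenol or metaproterenol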
Target sequence (P07550 whole entry, looked up): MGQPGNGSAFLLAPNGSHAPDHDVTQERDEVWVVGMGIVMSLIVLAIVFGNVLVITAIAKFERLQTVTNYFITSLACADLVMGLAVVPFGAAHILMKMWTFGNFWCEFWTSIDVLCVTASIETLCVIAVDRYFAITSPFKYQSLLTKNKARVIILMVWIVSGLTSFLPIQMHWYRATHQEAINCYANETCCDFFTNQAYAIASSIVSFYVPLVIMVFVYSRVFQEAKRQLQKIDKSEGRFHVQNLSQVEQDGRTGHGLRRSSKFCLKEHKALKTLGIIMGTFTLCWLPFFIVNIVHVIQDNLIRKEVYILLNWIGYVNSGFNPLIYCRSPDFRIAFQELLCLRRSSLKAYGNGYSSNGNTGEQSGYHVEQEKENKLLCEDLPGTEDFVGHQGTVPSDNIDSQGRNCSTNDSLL
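Luminescence read-out: arrestin recruitment to recombinant beta2-AR releases tTA, inducing luciferase. Cells exposed 18 hr at 37 degrees C to up to 46 microM compound; %Activity from corrected signal, concentration-response curves classified by r2, magnitude and efficacy.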
Starred values were filed as active, the others as inactive; ! = repeats disagree; [ ] = dose if it differs, or a comment. The call rests on the fitted dose curve; in most records, active means well fitted curve in the direction sought with a large enough effect; inconclusive means small, poorly fitted or top-dose-only effect, or another doubt; inactive means no such curve, though single readings can be large; an effect the other way counts as inactive or inconclusive.

CN(C)CCCCCCNC(=O)c1cccc(-c2cc(O)c3ncccc3c2)c1 was read as NTMT1 inh inconclusive and FH mod 19.7%.
For CN1CCCN(C(=O)c2cccc(-c3ccc(C=C4C(=O)Nc5ccc(Cl)cc54)o3)c2)CC1 the results were NTMT1 inh 7.08µM* and FH mod -3.0%[53.3 µM].
Screening COc1cc2nc(N3CCCC3)nc(NCCCCCN3CCCC3)c2cc1OC returned NTMT1 inh 31.6µM* and FH mod 5.5%.
For CNC1CCC(N(Cc2cccc(-c3ccncc3)c2)C(=O)c2sc3ccccc3c2Cl)CC1 (stereo unspecified) the results were NTMT1 inh 35.5µM*! and FH mod 0.7%.
Screening N#Cc1ccccc1NC(=O)c1cc2c(=O)n3ccccc3nc2s1 returned NTMT1 inh -8.4%, GALK inh 0.2%, FH mod -6.5%, TSG101-PTAP inh inactive, GALC G270D up inconclusive and B2AR arrestin ag inactive.
`Cc1noc(C)c1S(=O)(=O)N1CCC(C(=O)N2CCN(c3cccc(C(F)(F)F)c3)CC2)CC1` gave NTMT1 inh -0.3%, GALK inh -5.9%, FH mod -15.9%, TSG101-PTAP inh inactive, GALC G270D up inactive and B2AR arrestin ag inactive.
Screening CN(C)C(=O)NC1CCC(CCN2CCN(c3cccc(Cl)c3Cl)CC2)CC1 (stereo unspecified) returned NTMT1 inh 1.0%[12.6 µM] and FH mod 28.3%[13.5 µM].
CCC(=O)NC(c1cc(Cl)c2cccnc2c1O)C(C)C (stereo unspecified) was read as NTMT1 inh 17.7%.
For COc1cc2ncnc(Nc3cccc(Cl)c3)c2cc1OC the results were NTMT1 inh 25.1µM* and FH mod -2.2%.
`CCN(CC)CCn1c(-c2ccccc2)nc2c(NCCO)nc(C)nc21` gave NTMT1 inh 89.1µM*.
Screening C1=C/COCc2cc(ccc2OCCN2CCCC2)Nc2nccc(n2)-c2cccc(c2)COC/1 returned NTMT1 inh 25.1µM* and FH mod 9.4%.
For CCOC(=O)c1c(NC(=O)c2ccc(S(=O)(=O)N(CC(C)C)CC(C)C)cc2)sc2c1CCN(CC)C2 the results were NTMT1 inh 89.1µM*, GALK inh 2.7%, FH mod -8.6%, TSG101-PTAP inh inactive, GALC G270D up inactive and B2AR arrestin ag inactive.
Cc1c[nH]c2nc(Nc3ccc(N4CCN(C)CC4)c(F)c3)nc(-c3cccc(CC#N)c3)c12 was read as NTMT1 inh 25.1µM*.
Screening CCOc1ccc(C(=O)Nc2ccc(-c3nc4ccccc4[nH]3)cc2)cc1 returned NTMT1 inh -1.5%.
For COc1ccc(CC(=O)Nc2nc(-c3ccc4c(c3)CCN4C(=O)c3ccccc3C)c(C)s2)cc1 the results were NTMT1 inh 11.8%.
For CC(C)(C)c1ccc(S(=O)(=O)c2cnc(SCC(=O)Nc3ccc(F)c(Cl)c3)[nH]c2=O)cc1 the results were NTMT1 inh 25.1µM*, GALK inh 20µM*, FH mod inconclusive, TSG101-PTAP inh inactive, GALC G270D up inactive and B2AR arrestin ag inactive.
`COc1ccccc1-c1noc(-c2ccc(N3CCN(c4ccccc4)CC3)c([N+](=O)[O-])c2)n1` gave NTMT1 inh inconclusive, GALK inh -11.9%, FH mod -11.6%, TSG101-PTAP inh inactive, GALC G270D up inactive and B2AR arrestin ag inactive.
`CC(C)Oc1ccc(CNC(=O)Cn2nc(N3CCN(c4ccccc4)CC3)ccc2=O)cc1` gave NTMT1 inh 89.1µM*, GALK inh -2.9%, FH mod -3.7%, TSG101-PTAP inh inactive, GALC G270D up inactive and B2AR arrestin ag inactive.
For CCOc1cc(C(C)(C)C)ccc1C1=NC(C)(c2ccc(Cl)cc2)C(C)(c2ccc(Cl)cc2)N1C(=O)N1CCN(CCCS(C)(=O)=O)CC1 (stereo unspecified) the results were NTMT1 inh -0.3%[57.5 µM] and FH mod inconclusive.
For CC(C)Cn1cc(NC(=O)N2CCN(c3cccc(C(F)(F)F)c3)CC2)c2ccccc2c1=O the results were NTMT1 inh 4.7%, GALK inh 0.0%, FH mod -1.2%, TSG101-PTAP inh inactive, GALC G270D up inactive and B2AR arrestin ag inactive.
O=C(Nc1cc(Cl)cc2c1[nH]c1cnccc12)c1cccnc1 was read as NTMT1 inh 17.8µM*! and FH mod 0.2%[53.3 µM].
Screening CC1(COc2ccc3c(c2)ncn3-c2ccc3cccc(N4CCC(N)CC4)c3n2)COC1 returned NTMT1 inh 22.4µM*! and FH mod 2.1%.
`CCc1cnc2c(c1SC(C(C)=O)C(=O)N(C)C)c(=O)n(C)c(=O)n2C` (stereo unspecified) gave NTMT1 inh 25.1µM*, GALK inh 0.2%, FH mod -2.8%, TSG101-PTAP inh inactive, GALC G270D up inactive and B2AR arrestin ag inactive.
`CCOC(=O)N1CCN(C(=O)Cn2sc3nc(C)cc(C)c3c2=O)CC1` gave NTMT1 inh 3.16µM* and FH mod 3.8%.
Cc1ccc(N2CCC(CNc3nc(-c4ccccc4C(C)C)ncc3F)CC2)cn1 was read as NTMT1 inh 3.5%.
CCOc1ccc(/C=C2\SC(=O)N(CCN)C2=O)cc1 was read as NTMT1 inh -12.0% and FH mod 8.9%.
For CNC1CCC(N(Cc2cccc(-c3ccncc3)c2)C(=O)c2sc3c(F)ccc(F)c3c2Cl)CC1 (stereo unspecified) the results were NTMT1 inh 70.8µM*! and FH mod -3.7%.
For Nc1ccc(F)cc1NC(=O)c1ccc(CNC(=O)/C=C/c2cccnc2)cc1 the results were NTMT1 inh 23.7%.
CC12CCC(OC3OC(CO)C(O)C(OC4OC(CO)C(O)C(O)C4O)C3O)CC1=CCC1C2CCC2(C)/C(=C3/COC(=O)C3)CCC12O (stereo unspecified) was read as NTMT1 inh 13.2%[12.6 µM] and FH mod 5.3%[20.6 µM].
Screening O=C1NC(=O)/C(=C\c2ccc(-c3ccc(F)cc3O)o2)S1 returned NTMT1 inh 28.2µM* and FH mod inconclusive.
For Cc1ccc(N2CCN(C(=O)c3cnc(N4CCCCC4)c4ccccc34)CC2)c(C)c1 the results were NTMT1 inh -1.6%, GALK inh -0.7%, FH mod -16.3%, TSG101-PTAP inh inactive, GALC G270D up inactive and B2AR arrestin ag inactive.
Screening COC(=O)C1=CO[C@@H](O[C@@H]2O[C@H](CO)[C@@H](O)[C@H](O)[C@H]2O)[C@H]2[C@@H]1CC(OC)O[C@@H]2C (stereo partly specified) returned NTMT1 inh -17.3%[29.8 µM] and FH mod -0.5%[53.3 µM].

Compound activity as filed in PubChem.
